Screens: PubChem, ICCB-Longwood Screening Facility, Harvard Medical School
Anaer choline gr: growth inhibitors of anaerobic choline-fed gram-negatives, minimal medium, absorbance; hit rate 0.2% among 55,000; AID 1963822, 2024; Gram-negative bacterium anaerobic choline minimal medium; active compounds read low; calls only; call rule not given here
Calls only; ! = not confirmed by another sample. The entries come from a sample that favours hits as a whole.

`CCc1ccc2ncc3c(-c4ccc(C)cc4)n[nH]c3c2c1` gave Anaer choline gr inactive.
`Cc1nn(-c2nc3ccccc3o2)c2c1C(c1cc(F)ccc1F)CC(=O)N2` (stereo not drawn) gave Anaer choline gr inactive.
Screening O=C(COc1ccc(-c2cnc3ccccc3n2)cc1)Nc1cc(F)ccc1F returned Anaer choline gr inactive.
COC(=O)c1ccccc1NC(=O)Cn1c(=O)c(CNc2ccccc2)cc2ccc(OC)cc21 was read as Anaer choline gr inactive.
Screening O=C1Nc2ccccc2C1Cc1ccc(Cl)cc1 (stereo not drawn) returned Anaer choline gr active.
For CN1CCN(S(=O)(=O)c2cc(-c3ccc(=O)[nH]n3)ccc2Cl)CC1 the results were Anaer choline gr inactive.
`COc1cc(CC2C(=O)Nc3ccccc32)cc(Cl)c1OC` (stereo not drawn) gave Anaer choline gr inactive.
COc1ccc(C2NCCc3c2[nH]c2ccccc32)cc1O (stereo not drawn) was read as Anaer choline gr inactive.
O=C(NC1CC1)C1CCN(c2nc3ccsc3c(=O)n2-c2ccccc2)CC1 was read as Anaer choline gr inactive.
`Clc1cccc(-c2noc3ncnc(NCc4ccc5c(c4)OCO5)c23)c1` gave Anaer choline gr inactive.
Screening O=C(NC1COc2ccccc2C1)N1CCN(C2CCCCC2)CC1 (stereo not drawn) returned Anaer choline gr inactive.
`CC1CCCN(c2ccc(NC(=O)c3ccccc3Cl)c(C(=O)O)c2)C1` (stereo not drawn) gave Anaer choline gr active.
`CCOC(=O)c1cnc(SCC)nc1N` gave Anaer choline gr inactive.
Screening CC(C)CN1CCN(S(=O)(=O)c2ccc(-c3nnc(C(C)C)o3)o2)CC1 returned Anaer choline gr active.
For CN1CCN(CCc2ccc(Cl)c(Cl)c2)CC1 the results were Anaer choline gr active.
For Cc1csc(-c2cc(S(=O)(=O)NC3CCCCC3)c(C)s2)n1 the results were Anaer choline gr inactive.
Screening CCc1ccc(-c2[nH]c3ccccc3c2NC(=O)Nc2cccc(C(=O)OC)c2)cc1 returned Anaer choline gr inactive.
For CC1(C(=O)NC2CCCC2)Cn2c(cc3sccc32)C(=O)N1Cc1cccc(Br)c1 (stereo not drawn) the results were Anaer choline gr inactive.
COc1ccc(NS(=O)(=O)c2ccc3c(c2)-c2oncc2CO3)c(OC)c1 was read as Anaer choline gr inactive.
`CCOc1cc(C2NCCc3c2[nH]c2ccc(Cl)cc32)ccc1O` (stereo not drawn) gave Anaer choline gr active.
For CCN1CCc2nc(NC(=O)c3ccc(S(=O)(=O)N4CCc5ccccc5C4)cc3)sc2C1 the results were Anaer choline gr active.
For CCCCC/C=C\C/C=C\CCCCCCCC(=O)O the results were Anaer choline gr inactive.
Screening CC(C)=CCC/C(C)=C/CC/C(C)=C/CSCC(=O)O returned Anaer choline gr active.
Screening O=C(Nc1nc2ccccc2s1)c1ccc(S(=O)(=O)N2CCc3ccccc3C2)cc1 returned Anaer choline gr inactive.
COc1ccc(CNc2c(C(=O)Nc3cccc(OC)c3)cnc3c2c(C)nn3-c2ccccc2)cc1 was read as Anaer choline gr inactive.
CCCNC(=O)N1Cc2c(sc3c2CCN(CC)C3)-n2cccc2C1c1ccc(C)cc1 (stereo not drawn) was read as Anaer choline gr inactive.
For NC(N)=NC(=O)Cc1c(Cl)cccc1Cl the results were Anaer choline gr inactive.
For COc1ccccc1NC(=O)c1nn(C)c(C(F)(F)F)c1Cl the results were Anaer choline gr inactive.
For CC(C)(C)c1ccc(S(=O)(=O)Nc2ccc(-c3nnc(-c4ccccc4)o3)cc2)cc1 the results were Anaer choline gr inactive.
Screening O=C(C1CC1)N1CCN(c2nc3cc(Br)ccc3n3cccc23)CC1 returned Anaer choline gr inactive.
Screening CCc1onc(C)c1C1CCCN1C(=O)c1cc(C2CC2)on1 (stereo not drawn) returned Anaer choline gr inactive.
For Oc1ccc(C2NCCc3c2[nH]c2ccc(Cl)cc32)cc1O (stereo not drawn) the results were Anaer choline gr inactive.
COCC1=C(C(=O)OC(C)OC(=O)OC(C)C)N2C(=O)C(NC(=O)C(=NOC)c3csc(N)n3)C2SC1 (stereo not drawn) was read as Anaer choline gr inactive.
`O=C(O)CCC/C=C\C[C@@H]1[C@@H](/C=C/[C@@H](O)COc2cccc(C(F)(F)F)c2)[C@H](O)C[C@@H]1O` gave Anaer choline gr active!.
`CCN1CCN(CCNc2nc(C3CC3)nc3c2CCC3)CC1` gave Anaer choline gr active.
`CCOC(=O)c1ccccc1NC(=O)Cn1c(=O)c(CNc2ccc(C)cc2)cc2ccc(OC)cc21` gave Anaer choline gr inactive.
CC(C)(C)c1ccc(S(=O)(=O)/C=C/C#N)cc1 was read as Anaer choline gr active.
Screening CC(C)c1nnc(-c2ccc(S(=O)(=O)N3CCCC3)o2)o1 returned Anaer choline gr inactive.
Screening Cc1nnc(-c2c(C)[nH]c(C)c2S(=O)(=O)NCCC(C)C)o1 returned Anaer choline gr inactive.
For O=C1CCCN1CCCNc1nc(C2CC2)nc2c1CCC2 the results were Anaer choline gr inactive.
CC(=O)N1CCCc2cc(S(=O)(=O)N3CCC(C(=O)NCc4cccnc4)CC3)ccc21 was read as Anaer choline gr inactive.
Screening O=C(CCc1nc(CSc2nc3ccccc3[nH]2)no1)Nc1ccc2c(c1)OCO2 returned Anaer choline gr inactive.
Screening O=C(NCc1cccn1Cc1ccccc1)NCC1CCCO1 (stereo not drawn) returned Anaer choline gr inactive.
